# From PubChem
# Pf growth 96h = P. falciparum growth inhibition at 96 hours | AID 504834 | 6.9% of 320,000 active | P. falciparum luciferase reporter growth, 96 h | Potency, µM (titrated, usually from 28.7 µM), without a hit: at the top dose activity change, negative = inhibition, actives largely listed as inhibitors; active = well fitted inhibition curve with a large enough effect; inconclusive = small, poorly fitted or top-dose-only effect, or another doubt; inactive = no such curve, though single readings can be large or run the other way; note: potency is the fitted concentration of half-maximal effect; % is set by controls: 0 for no effect and ±100 for the full control effect
#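 Erythrocytes infected with luciferase-expressing P. falciparum were dispensed at 2% hematocrit and 0.05% parasitemia (final), then incubated with compounds 96 hours at 37 C in 5% CO2. Luminescence after detection reagent addition reported growth.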
# Shiga toxin inh = inhibitors of Shiga toxin in Vero cells | inhibition, % at 38.7 µM | 9.2% of 290,000 active | AID 2315 | Vero cells, Shiga toxin protein synthesis inhibition reporter; in the data active = inhibition mostly above about 28%, no sharp cut-off; inactive = mostly below about 43%; note: 0% is about no effect
# NS1 inh = blocks influenza NS1 protein function | 0.4% of 270,000 active | Potency, µM (titrated, usually from 46.1 µM), without a hit: at the top dose activity, positive = more growth; note: potency is the fitted concentration of half-maximal effect; actives are rising curves; nearly all actives have a fitted effect of over 50% in size
#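 In this qHTS, NS1 from influenza A is expressed in budding yeast, where it slows growth. Cells are switched from glucose to 2% galactose medium (pH 6.0, -URA), treated with compound, and growth recovery is read at OD600.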
# SARS PLpro yeast = blocks SARS-CoV papain-like protease in a yeast assay; S. cerevisiae expressing SARS-CoV PLpro, growth rescue; Potency, µM (top dose mostly 32.9 µM), for the others: at the highest dose activity, positive = growth rescue, hits mostly activators; 0.19% of 330,000 active; note: potency is the fitted concentration of half-maximal effect; 0% is about no effect; nearly all actives have a fitted effect of over 55% in size
# Pf growth 48h = P. falciparum growth inhibition at 48 hours (one generation) | P. falciparum luciferase growth in erythrocytes, 48 h | Potency, µM (doses to about 28.7 µM), without a hit: top-dose activity change, negative = inhibition, usual class: inhibitors | 5.9% of 310,000 active; active = well fitted inhibition curve with a large enough effect; inconclusive = small, poorly fitted or top-dose-only effect, or another doubt; inactive = no such curve, though single readings can be large or run the other way; note: potency is the fitted concentration of half-maximal effect; % is set by controls: 0 for no effect and ±100 for the full control effect
#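 Luciferase-expressing parasites in RBCs, 2% Hct / 0.1% parasitemia final; RPMI 1640 + 0.5% Albumax; 37 C, 5% CO2, one generation; luminescence read-out, lower signal = inhibition.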
# Cycloheximide cs = affects cycloheximide protein synthesis inhibition readout, counter-screen. cell reporter, cycloheximide protein synthesis inhibition counterscreen. max response, %. 12% of 300,000 active; in the data active = max response mostly above about 13%, no sharp cut-off; inactive = mostly below about 14%; note: read at 38.3 µM for the half of the compounds with a filed dose; 0% is about no effect
# Numbers without * were called inactive; ? = inconclusive; . = no result shown; [ ] = another dose, or the depositor's remark. Rows were chosen to be rich in hits. Some 21% of all compounds tested hit in one or more screens of this group. Unless noted, calls come from the whole dose curve.
SMILES,Pf growth 96h,Shiga toxin inh,NS1 inh,SARS PLpro yeast,Pf growth 48h,Cycloheximide cs
Cc1ccc(CN2CCN(c3cccc4[nH]ccc34)CC2)cc1,-19%,-3,2%,-2%,-14%,-1
CCOCCn1c(SCc2ccc(F)cc2)nc2c1c(=O)[nH]c(=O)n2C,?,-16,-4%,-3%,.,0
Cc1cc2nnc(SCC(=O)NCC3CCCO3)n2c2ccccc12 (stereo not drawn),-128%[5.75 µM],-5,.,0%,-35%[5.75 µM],-2
CCSc1nc2sc3c(c2c(=O)n1-c1ccccc1C)CCN(C)C3,1.5µM*,-14,8%,1%,5.2µM*,-5
O=C(NCCN1CCCC1)C1CC(=O)N(C2CCCCC2)C1 (stereo not drawn),13µM*,-13,?,-1%,27%,-2
CCCCC(=O)Nc1cccc(-c2csc(-c3ccccc3)n2)c1,?,61*,-2%,-19%,?,12
CC1CN(C(=O)c2cc3cc(Br)ccc3[nH]2)CC(C)O1 (stereo not drawn),?,-4,-1%,-2%,12µM*,-2
COc1ccc(-c2sc3ccc(N4CCOCC4)cc3c2C#Cc2ccsc2)cc1,.,.,.,-1%,.,.
O=C(O)CN1CCN(Cc2ccc(F)cc2Cl)C1=O,8.3µM*,-6,?,5%,?,2
Cc1c(Nc2ccc(C=O)cc2)c(=O)n(-c2ccccc2)n1C,0%,6,-5%,0%,10%,5
S=C(NCc1ccc(Cl)c(Cl)c1)Nc1ccc2c(c1)OCO2,17%,-10,-25%,-47%,12%,-2
Cc1c([N+](=O)[O-])cc(C(=O)Nc2ccc(NC(=O)c3ccco3)cc2)cc1[N+](=O)[O-],4%,-8,6%,-1%,?,-5
COCCNC(=O)c1ccc(N2CCCCC2)c(NS(=O)(=O)c2ccc(C)cc2)c1,400%,-1,-11%,2%,5.2µM*,16*
O=C(OCC(=O)N1CCCC1)c1cccs1,5%,72*,-5%,-3%,26%,42*
C/C(CC(=O)Nc1ccc(C)c(Cl)c1)=N\NC(=O)c1ccco1,15%,94*,1%,-1%,14%,45*
O=C1c2cccc3cccc(c23)C(=O)N1CCc1ccccc1,?,95*,.,-2%,361%,51*
Cc1cc(OCCCCn2ccnc2)cc(C)c1Cl,?,5,.,-12%,?,-5
CC(=O)Nc1cccc(OCC(=O)NCCC2=CCCCC2)c1,18%,29*,5%,-4%,29%,23*
COc1cccc2c(=O)n(CC(=O)NC3CCCC3)ccc12,30%,49,-29%,8%,40%,24*
CCOc1cc(C(=S)N2CCOCC2)ccc1OS(=O)(=O)c1ccccc1[N+](=O)[O-],5.9µM*,28,34%,-14%,?,16
Cc1cccc(C(=O)NCCc2nnc(SCC(=O)Nc3cccc(C(=O)O)c3)n2C)c1,-3%,-8,2%,-7%,7%,-2
COc1ccc(NC(=O)c2cc3ccccc3o2)cc1OC,?,62*,-19%,10%,18%,45*
CCc1ccc(C(=O)N/N=C(\C)c2ccncc2)s1,?,70*,-3%,-1%,86%,37*
CC(=O)Nc1ccc(NC(=O)CSC2=NCCS2)cc1,-26%,3,-3%,-1%,80%,-3
COc1cccc(NC(=O)c2cccc(N3C(=O)C4CCC(C)CC4C3=O)c2)c1 (stereo not drawn),4.1µM*,-7,-1%,0%,2.3µM*,-3
SMILES,Pf growth 96h,Shiga toxin inh,NS1 inh,SARS PLpro yeast,Pf growth 48h,Cycloheximide cs
CCOC(=O)c1c(CN2CCN(C)CC2)n(-c2ccccc2)c2cc(Br)c(O)cc12,?,-19,4%,1%,?,-2
S=C(NC1CCCCC1)N1CCc2[nH]c3ccccc3c2C1,?,44*,-2%,0%,?,7
COc1cc(CNS(=O)(=O)c2ccc3c(c2)CC(C)N3C(C)=O)cc(OC)c1OC (stereo not drawn),5.9µM*,-8,-3%,-1%,?,7
COc1ccc(-c2csc(-c3ccccc3)n2)c(OC)c1,376%,115*,.,-18%,362%,53*
CCCCNc1c(-c2ccc(SC3CCCCC3)cc2)nc2cnccn12,.,.,.,-1%,.,.
CC(=O)NN1C(=O)c2ccccc2NC1c1ccoc1 (stereo not drawn),?,19,.,1%,11%,-6
CCN(CC)CCCNC(=O)c1ccc(N2CCCCC2)c(NS(=O)(=O)c2ccc(C)cc2)c1,?,-7,.,-1%,?,-6
CC(C)C(NC(=O)c1ccco1)C(=O)OCC(=O)Nc1ccc(C(N)=O)cc1 (stereo not drawn),15%,-22,.,-1%,0%,-3
C=CCn1c(SCC(=O)Nc2ccc(F)cc2)nc2ccccc2c1=O,5.2µM*,-9,-6%,4%,?,5
C/C(=N\Nc1nc2ccccc2s1)c1ccc2c(c1)OCO2,128%,70*,14%,-3%,66%,54*
O=C(Nc1nc(-c2cccnc2)cs1)c1ccc([N+](=O)[O-])cc1,12µM*,-1,2%,0%,4.7µM*,12
CC(C)c1ccc(-c2cc(C(=O)N3N=C(C(F)F)CC3(O)C(F)F)c3ccccc3n2)cc1 (stereo not drawn),.,83*,-4%,-70%,?,23*
Cc1cccc(C(=O)NCC(=O)N2CCN(S(=O)(=O)/C=C/c3ccccc3)CC2)c1,-23%,.,.,2%,?,.
O=C(Nc1ccccc1)N(C1=NCCCCS1)c1cccc2ccccc12,45%,76,-9%,-2%,34%,46*
N#C/C(=C/c1ccco1)c1nc2ccccc2s1,-12%,119*,6%,-29%,32%,94*
CCC1Nc2ncnc(N3CCOCC3)c2N(Cc2ccccc2)C1=O (stereo not drawn),29%,.,.,-1%,?,.
C/C=C/c1ccc(OCCCN2C(=O)NC(C)(C)C2=O)c(OC)c1,.,27,1%,3%,-9%,23*
O=C(Nc1ccc(Cl)cc1C(=O)NCC1CCCO1)c1ccco1 (stereo not drawn),.,10,-42%,.,-20%,-2
OC(CNCC1CCCO1)Cn1c2ccc(Cl)cc2c2cc(Cl)ccc21 (stereo not drawn),29%,-10,-125%,-12%,0.37µM*,6
O=C(Nc1nc2c(s1)CCCC2)c1cccs1,-6%,-11,-134%,-21%,153%,27*
O=C(Nc1ccc(F)cc1)c1ccc2nc[nH]c2c1,42%,46*,.,1%,158%,30*
COc1ccc(/C=C2\SC(=S)N(CC(=O)NC3CCS(=O)(=O)C3)C2=O)cc1 (stereo not drawn),13%,-3,1%,0%,22%,-4
CC(=O)c1cccc(NC(=O)CN2CCc3cc4c(cc3C2C)OCCCO4)c1 (stereo not drawn),?,11,-15%,-2%,?,-2
Nc1ccc2nc(CCCCCCc3nc4ccc(N)cc4[nH]3)[nH]c2c1,89%,-4,8%,0%,?,-3
COc1ccc(OCCOC(=O)c2cccc(-n3cnnn3)c2)cc1,15µM*,14,-7%,4%,53%,14*
O=C(NCc1ccccn1)c1ccc(N2CCCC2=O)cc1,14%,27,2%,-2%,71%,23*
